The source of these data is ChEMBL document CHEMBL1961873, “Compounds: GSK PKIS; Assays: Nanosyn kinase panel” (2012).

Assay [1] concerns the target Mitogen-activated protein kinase kinase kinase kinase 4 (Homo sapiens) (UniProt O95819). As to conditions: at 1 µM.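 Also: reported figure is an averaged inhibition value.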
Assay [2] addresses Dual specificity mitogen-activated protein kinase kinase 1 (Homo sapiens) (UniProt Q02750). The conditions noted are these: at 0.1 µM.
For assay [3] the target is unchanged. The conditions noted are these: at 1 µM.
For assay [4], the target named is Misshapen-like kinase 1 (Homo sapiens) (UniProt Q8N4C8). The conditions noted are these: at 0.1 µM.
For assay [5] the target is unchanged. The conditions noted are these: at 1 µM.
The target of assay [6] is T1, Serine/threonine-protein kinase 4 (Homo sapiens) (UniProt Q13043).
T1 sequence (whole entry): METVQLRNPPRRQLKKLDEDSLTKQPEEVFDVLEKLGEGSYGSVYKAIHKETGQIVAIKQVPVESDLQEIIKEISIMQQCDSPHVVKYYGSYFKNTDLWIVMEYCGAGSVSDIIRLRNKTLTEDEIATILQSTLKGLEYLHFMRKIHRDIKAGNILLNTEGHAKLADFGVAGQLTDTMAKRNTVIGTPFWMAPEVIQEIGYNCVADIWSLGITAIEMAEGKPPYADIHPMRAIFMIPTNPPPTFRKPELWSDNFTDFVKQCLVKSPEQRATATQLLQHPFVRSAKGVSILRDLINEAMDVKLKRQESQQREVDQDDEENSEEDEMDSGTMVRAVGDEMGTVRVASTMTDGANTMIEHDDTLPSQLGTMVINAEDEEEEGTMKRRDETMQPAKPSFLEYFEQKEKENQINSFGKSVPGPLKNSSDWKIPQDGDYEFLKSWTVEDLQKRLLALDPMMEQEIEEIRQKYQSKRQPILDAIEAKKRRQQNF
As to conditions: at 0.1 µM.

Assay [7] deals with T1, Serine/threonine-protein kinase 4 (Homo sapiens). The conditions noted are these: at 1 µM.
The target in assay [8] is T2, Serine/threonine-protein kinase 3 (Homo sapiens) (UniProt Q13188).
T2 sequence (whole entry): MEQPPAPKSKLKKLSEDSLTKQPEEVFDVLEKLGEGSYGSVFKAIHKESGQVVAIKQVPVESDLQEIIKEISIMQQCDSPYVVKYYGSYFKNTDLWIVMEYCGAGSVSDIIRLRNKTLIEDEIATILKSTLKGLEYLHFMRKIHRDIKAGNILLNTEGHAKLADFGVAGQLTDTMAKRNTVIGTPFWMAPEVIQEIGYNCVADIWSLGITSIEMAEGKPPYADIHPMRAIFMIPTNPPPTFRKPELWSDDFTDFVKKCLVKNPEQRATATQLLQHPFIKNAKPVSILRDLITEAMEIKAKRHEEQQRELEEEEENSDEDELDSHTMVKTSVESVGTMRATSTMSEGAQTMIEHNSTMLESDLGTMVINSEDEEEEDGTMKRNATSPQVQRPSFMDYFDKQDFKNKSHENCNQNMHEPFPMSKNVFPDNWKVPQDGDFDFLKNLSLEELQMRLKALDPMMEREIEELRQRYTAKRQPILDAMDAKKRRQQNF
As to conditions: at 0.1 µM.

The target in assay [9] is T2, Serine/threonine-protein kinase 3 (Homo sapiens). As to conditions: at 1 µM.
In assay [10] the target is Serine/threonine-protein kinase 26 (Homo sapiens) (UniProt Q9P289). As to conditions: at 0.1 µM.
Sequence of Serine/threonine-protein kinase 26 (Homo sapiens) (Q9P289 2-416 limits assumed): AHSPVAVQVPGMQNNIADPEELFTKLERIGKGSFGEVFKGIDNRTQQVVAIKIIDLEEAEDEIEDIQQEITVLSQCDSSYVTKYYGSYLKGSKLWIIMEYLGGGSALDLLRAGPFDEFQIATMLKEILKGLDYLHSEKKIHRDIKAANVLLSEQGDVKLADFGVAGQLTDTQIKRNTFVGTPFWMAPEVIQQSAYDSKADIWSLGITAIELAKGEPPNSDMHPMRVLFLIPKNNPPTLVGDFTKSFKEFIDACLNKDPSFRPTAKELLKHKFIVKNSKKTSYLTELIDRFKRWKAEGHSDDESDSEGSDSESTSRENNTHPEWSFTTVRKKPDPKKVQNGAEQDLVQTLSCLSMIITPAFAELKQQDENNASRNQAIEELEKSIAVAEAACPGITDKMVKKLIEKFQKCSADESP

Sequence of Misshapen-like kinase 1 (Homo sapiens) (Q8N4C8 whole entry, looked up): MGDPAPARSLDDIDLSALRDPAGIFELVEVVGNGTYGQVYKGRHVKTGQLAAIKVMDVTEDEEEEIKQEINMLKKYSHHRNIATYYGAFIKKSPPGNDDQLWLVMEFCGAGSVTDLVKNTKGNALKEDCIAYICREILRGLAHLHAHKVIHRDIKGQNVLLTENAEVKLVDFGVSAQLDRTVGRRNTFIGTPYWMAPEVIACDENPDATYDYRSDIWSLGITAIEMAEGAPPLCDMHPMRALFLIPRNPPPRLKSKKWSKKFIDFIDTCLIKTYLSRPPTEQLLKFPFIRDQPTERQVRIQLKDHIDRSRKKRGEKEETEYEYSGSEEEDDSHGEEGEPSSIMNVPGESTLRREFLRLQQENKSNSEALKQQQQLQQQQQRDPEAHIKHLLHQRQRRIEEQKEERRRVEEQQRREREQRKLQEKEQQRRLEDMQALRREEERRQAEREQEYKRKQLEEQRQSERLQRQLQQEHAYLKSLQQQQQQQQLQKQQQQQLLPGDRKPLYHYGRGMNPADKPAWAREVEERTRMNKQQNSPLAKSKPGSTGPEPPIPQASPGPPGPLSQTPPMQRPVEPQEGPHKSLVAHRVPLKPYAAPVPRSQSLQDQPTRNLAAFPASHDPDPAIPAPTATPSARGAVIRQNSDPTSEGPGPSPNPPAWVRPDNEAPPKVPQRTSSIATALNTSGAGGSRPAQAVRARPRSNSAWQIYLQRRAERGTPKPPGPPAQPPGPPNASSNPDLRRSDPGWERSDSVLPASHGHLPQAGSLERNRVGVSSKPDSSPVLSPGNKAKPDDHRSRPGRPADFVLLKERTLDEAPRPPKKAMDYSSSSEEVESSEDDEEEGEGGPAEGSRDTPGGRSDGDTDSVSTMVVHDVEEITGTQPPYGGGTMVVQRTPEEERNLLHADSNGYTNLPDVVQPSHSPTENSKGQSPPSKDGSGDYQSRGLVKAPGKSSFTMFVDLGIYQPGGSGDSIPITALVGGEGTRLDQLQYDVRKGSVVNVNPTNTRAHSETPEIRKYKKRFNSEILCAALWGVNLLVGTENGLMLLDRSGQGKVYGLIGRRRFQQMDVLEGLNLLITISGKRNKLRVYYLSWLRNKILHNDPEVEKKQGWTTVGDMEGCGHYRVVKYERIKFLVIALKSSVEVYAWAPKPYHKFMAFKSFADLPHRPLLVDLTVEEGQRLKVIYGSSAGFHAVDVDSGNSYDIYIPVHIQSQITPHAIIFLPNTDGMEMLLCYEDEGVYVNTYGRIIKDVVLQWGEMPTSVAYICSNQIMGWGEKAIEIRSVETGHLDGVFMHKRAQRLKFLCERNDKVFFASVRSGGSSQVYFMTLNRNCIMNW
Sequence of Mitogen-activated protein kinase kinase kinase kinase 4 (Homo sapiens) (O95819 2-1239 limits assumed): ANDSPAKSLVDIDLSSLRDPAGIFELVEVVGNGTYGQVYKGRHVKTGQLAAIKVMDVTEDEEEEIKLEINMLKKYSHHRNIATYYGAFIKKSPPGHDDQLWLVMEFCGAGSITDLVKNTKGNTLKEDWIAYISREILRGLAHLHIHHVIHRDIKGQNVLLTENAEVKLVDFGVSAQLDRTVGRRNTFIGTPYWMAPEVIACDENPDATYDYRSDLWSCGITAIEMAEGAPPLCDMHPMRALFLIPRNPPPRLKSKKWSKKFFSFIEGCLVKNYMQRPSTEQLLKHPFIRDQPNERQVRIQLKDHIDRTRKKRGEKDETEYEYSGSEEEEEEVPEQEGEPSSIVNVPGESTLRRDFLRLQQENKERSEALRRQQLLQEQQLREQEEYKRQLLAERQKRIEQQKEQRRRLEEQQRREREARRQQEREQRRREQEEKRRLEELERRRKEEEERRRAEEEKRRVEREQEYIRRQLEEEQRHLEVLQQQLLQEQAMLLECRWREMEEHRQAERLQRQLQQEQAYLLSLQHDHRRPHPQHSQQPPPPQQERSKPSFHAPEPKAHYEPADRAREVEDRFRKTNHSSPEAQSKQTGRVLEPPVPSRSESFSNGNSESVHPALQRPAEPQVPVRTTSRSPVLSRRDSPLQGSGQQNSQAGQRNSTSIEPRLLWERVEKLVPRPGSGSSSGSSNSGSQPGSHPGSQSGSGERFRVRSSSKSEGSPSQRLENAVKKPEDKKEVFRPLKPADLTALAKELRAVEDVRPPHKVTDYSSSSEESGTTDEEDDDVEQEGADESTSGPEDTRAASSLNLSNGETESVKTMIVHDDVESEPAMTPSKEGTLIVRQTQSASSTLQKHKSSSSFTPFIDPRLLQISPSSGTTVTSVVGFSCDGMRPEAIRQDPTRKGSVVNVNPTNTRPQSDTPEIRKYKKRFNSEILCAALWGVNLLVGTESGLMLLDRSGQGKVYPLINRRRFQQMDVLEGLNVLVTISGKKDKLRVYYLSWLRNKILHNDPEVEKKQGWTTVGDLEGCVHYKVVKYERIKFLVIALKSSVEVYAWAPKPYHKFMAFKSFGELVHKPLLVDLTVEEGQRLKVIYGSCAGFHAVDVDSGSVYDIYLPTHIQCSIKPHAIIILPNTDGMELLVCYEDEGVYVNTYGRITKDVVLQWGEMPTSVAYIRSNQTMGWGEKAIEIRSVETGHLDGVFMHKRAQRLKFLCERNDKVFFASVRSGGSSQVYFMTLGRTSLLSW
Sequence of Dual specificity mitogen-activated protein kinase kinase 1 (Homo sapiens) (Q02750 whole entry): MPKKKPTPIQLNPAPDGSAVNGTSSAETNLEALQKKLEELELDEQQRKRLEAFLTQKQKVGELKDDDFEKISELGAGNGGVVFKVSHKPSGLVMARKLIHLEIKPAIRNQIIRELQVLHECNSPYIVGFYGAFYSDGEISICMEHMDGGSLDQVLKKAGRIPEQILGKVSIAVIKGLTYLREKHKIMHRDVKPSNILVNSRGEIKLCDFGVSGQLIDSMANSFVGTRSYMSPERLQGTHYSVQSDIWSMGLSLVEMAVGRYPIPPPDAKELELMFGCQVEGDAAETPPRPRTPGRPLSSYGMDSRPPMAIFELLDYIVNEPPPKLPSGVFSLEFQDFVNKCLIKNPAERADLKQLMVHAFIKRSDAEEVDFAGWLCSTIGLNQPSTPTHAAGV

As usually defined, the inhibition is the change of the read-out against control, counted positive when it falls. Turning to `Cc1nnc(-c2ccc(C)c(-c3ccc(C(=O)NCc4ccc(Cl)cc4)cc3)c2)o1`, the inhibition in [1] was determined as 5.28%; in assay [2] it was 6.35%; in [3] it was 4.13%; in assay [4], 5.42%; in assay [5], 5.04%; in assay [6], 3.28%. Further, the inhibition in [7] is 4.86%; in assay [8], 4.12%; in [9], 5.51%; in [10], -1.19%.

On to `CN(C)CCOc1ccc(-c2cc(-c3ccc4c(c3)CCC4=NO)c(-c3ccncc3)o2)cc1`, for which the inhibition in assay [1] was 17.3%; in [2] it was 1.44%; in assay [3], 2.23%; in [4], 0.59%; in assay [5], 12.5%; in [6] it was -0.36%. The inhibition in [7] is 0.8%; in assay [8], -1.52%; in assay [9], 1.19%; in [10], 0.59%.

For the compound `CCN(CC)Cc1ccc(Nc2nccc(-c3cnn4ncccc34)n2)cc1`, the inhibition in assay [1] stood at 20.4%; in assay [2] it was 3.09%; in assay [3], 13.1%; in [4] it was 5.68%; in assay [5], 17%; in assay [6], 1.35%. Further, the inhibition in assay [7] is 15.9%; in assay [8], 5.43%; in [9], 9.79%; in [10] it was -1.89%.

For the compound `COc1cc2ncn(-c3cc(OCc4cccs4)c(C(N)=O)s3)c2cc1OC`, the inhibition was determined as 67.2% in assay [1]; 3.5% in assay [2]; 2.83% in [3]; 18% in assay [4]; 63.5% in [5]; 20.6% in assay [6]. Moreover, the inhibition in assay [7] came to 65.5%; in assay [8] it was 19.5%; in [9] it was 62.6%; in assay [10], 2.25%.

For the compound `NC(=O)c1cc(-c2ccc(F)cc2)cc(-c2ccncc2)c1N`, the inhibition worked out at 9.21% in assay [1]; 5.61% in [2]; 3.83% in assay [3]; 4.49% in [4]; 10% in [5]; 3.76% in [6]. In addition, the inhibition is 5.59% in [7], 4.31% in assay [8], 5.48% in [9] and -2.72% in [10].

Take `COc1cc(N2CCN(C(C)C)CC2)ccc1Nc1nc(Nc2ccc(F)cc2C(=O)NC[C@@H](O)CO)c2cc[nH]c2n1`: the inhibition in assay [1] stood at 13.6%; in assay [2], 6.5%; in [3], 5.77%; in [4] it was 7.5%; in assay [5], 12%; in assay [6], 4.86%. In addition, the inhibition in assay [7] was 6.99%; in assay [8] it was 6.36%; in assay [9] it was 7.9%; in assay [10] it was -1.23%.

In the case of `Cc1ccc(C(=O)NC2CCC2)cc1-c1ccc(C(=O)NCC2CC2)cc1`, the inhibition in [1] was determined as 3.8%; in assay [2], 2.81%; in assay [3], 2.71%; in assay [4] it was 5.5%; in [5] it was 4.67%; in [6] it was 3.29%. Further, the inhibition in [7] is 1.77%; in assay [8], 1.04%; in assay [9], 1.53%; in assay [10] it was -3.48%.

`CCS(=O)(=O)c1ccc(OC)c(Nc2ncc(-c3cccc(-c4ccccc4F)c3)o2)c1`: the inhibition in assay [1] is 7.49%; in assay [2], -1.1%; in assay [3] it was -0.23%; in assay [4] it was 1.27%; in assay [5], 6.72%; in [6], -0.24%. Moreover, the inhibition was 0.6% in assay [7], 0.7% in [8], -0.3% in [9] and 0.48% in [10].

On to `NS(=O)(=O)c1ccc(N/N=C2\C(=O)Nc3ccc(-c4cnco4)cc32)cc1`, for which the inhibition was determined as 77.6% in assay [1]; 2.18% in [2]; 5.31% in assay [3]; 51.6% in [4]; 75.8% in [5]; 43.8% in [6]. Further, the inhibition in assay [7] was 76.8%; in assay [8], 33.4%; in assay [9], 73.2%; in assay [10] it was 0.61%.

For the compound `NS(=O)(=O)c1ccc(N/N=C2\C(=O)Nc3ccc(C(=O)NCCCn4ccnc4)cc32)cc1`, the inhibition was 52.1% in [1]; 10.7% in [2]; 38% in assay [3]; 9.83% in assay [4]; 41.5% in assay [5]; 28.6% in assay [6]. Also, the inhibition in assay [7] is 75.5%; in assay [8], 22.2%; in assay [9], 70%; in assay [10] it was -0.28%.

As to `CN(C)CCCNc1nccc(-c2c(-c3ccc(F)cc3)nn3cc(C(F)(F)F)ccc23)n1`, the inhibition amounted to 10.6% in assay [1]; 1.86% in assay [2]; 2.52% in [3]; 5.22% in [4]; 7.76% in assay [5]; 2.92% in assay [6]. Moreover, the inhibition in assay [7] is 4.75%; in assay [8] it was 3.38%; in assay [9], 3.61%; in assay [10] it was -0.11%.

With `O=C1NC(=O)C(c2cccc(Cl)c2)=C1Nc1ccc(Cl)c(C(=O)O)c1`, the inhibition was found to be 8.37% in assay [1]; 5.3% in [2]; 2.84% in assay [3]; 4.74% in assay [4]; 7.9% in assay [5]; 5.13% in assay [6]. Moreover, the inhibition in assay [7] came to 7.28%; in assay [8], 6.05%; in [9], 9.28%; in assay [10], 0.55%.

Regarding `Fc1ccc(-c2c(-c3ccncc3)nc3n2CCS3)cc1`, the inhibition was 10.8% in [1]; 3.75% in assay [2]; 4.29% in assay [3]; 4.97% in assay [4]; 9.56% in assay [5]; 1.09% in assay [6]. Moreover, the inhibition is 2.38% in assay [7], 1.69% in assay [8], 3.46% in assay [9] and -0.47% in [10].

In the case of `CCS(=O)(=O)c1ccc(OC)c(Nc2ncc(-c3ccccc3Cl)o2)c1`, the inhibition in assay [1] was 24.2%; in assay [2], -0.28%; in [3], 0.4%; in assay [4], 4.25%; in [5], 22.4%; in assay [6] it was 1.96%. Also, the inhibition in [7] was 5.89%; in assay [8] it was 1.11%; in assay [9], 2.6%; in [10] it was 1.19%.

Regarding `CS(=O)(=O)CCNCc1ccc(-c2ccc3ncnc(Nc4ccc(OCc5ccccc5)c(Br)c4)c3c2)o1`, the inhibition in [1] worked out at 6.29%; in [2], 1.96%; in assay [3], 1.78%; in [4], 4.51%; in assay [5], 5.24%; in [6], 2.67%. The inhibition is 2.76% in assay [7], 4.32% in assay [8], 5.08% in assay [9] and -0.82% in [10].

Turning to `Fc1ccc(-c2nc3n(c2-c2ccncc2)CCS3)cc1`, the inhibition was determined as 18.3% in assay [1]; 5.23% in assay [2]; 5.11% in [3]; 6.96% in assay [4]; 14% in [5]; 3.57% in assay [6]. For the same compound, the inhibition was 4.41% in assay [7], 3.46% in assay [8], 3.73% in [9] and -1.69% in [10].

For `Nc1nccc(-c2c(-c3ccc(F)cc3)ncn2C2CCC(O)CC2)n1` (stereo not given), the inhibition is 72.8% in assay [1]; -3.17% in assay [2]; -3.2% in assay [3]; 6.81% in assay [4]; 62.4% in [5]; 0.86% in assay [6]. Further, the inhibition is 22% in assay [7], -0.05% in assay [8], 14.6% in assay [9] and 0.75% in [10].
